Source: PubChem
KCC2 mod = modulates chloride dependent transport by human KCC2; Q9H2X9; KCC2 cells, thallium flux FluoZin-2 fluorescence; B-score of Tl+ flux slope (higher = more flux/activation; lower = inhibition) at 10 µM; 2.2% of 190,000 active;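 active means thallium flux slope and its plate-corrected score both differing from the plate sample mean at a set confidence after two filtering rounds, in either direction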;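 further: slope of fluorescence scaled to starting intensity during 10 to 20 s after thallium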
S1P3 antag = S1P3 (human) receptor antagonism. inhibition, % at 4.98 µM. CHO S1P3 NFAT-BLA reporter, FRET fluorescence, antagonist mode. AID 485. 0.27% of 170,000 active;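 active means inhibition above the plate cutoff, the mean inhibition of test wells on that plate plus 3 SD, cut at about 28% in these data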;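 further: cells challenged with S1P at its EC80 of 0.8 µM; blue over green emission ratio from cleaved BLA substrate after 4 h stimulation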
Target sequence (Q99500 whole entry, looked up): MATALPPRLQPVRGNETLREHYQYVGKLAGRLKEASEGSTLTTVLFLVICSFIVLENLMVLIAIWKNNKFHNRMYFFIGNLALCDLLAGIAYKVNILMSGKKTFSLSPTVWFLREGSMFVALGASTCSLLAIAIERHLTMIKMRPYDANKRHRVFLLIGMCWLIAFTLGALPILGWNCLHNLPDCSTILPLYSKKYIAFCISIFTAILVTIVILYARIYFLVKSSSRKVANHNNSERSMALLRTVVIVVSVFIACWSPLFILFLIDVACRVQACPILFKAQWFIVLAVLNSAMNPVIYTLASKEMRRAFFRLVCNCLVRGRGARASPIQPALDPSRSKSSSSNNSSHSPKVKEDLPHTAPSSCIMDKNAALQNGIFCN
PGE2 EP2 inh = EP2 receptor (human) inhibition | C6 glioma cells expressing human EP2, cAMP TR-FRET; cells stimulated with saturating PGE2 | inhibition, % at 25 µM | 0.52% of 260,000 active;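 active means percent inhibition above 40 after rounding to a whole number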;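 further: rat C6 glioma host cells with rolipram phosphodiesterase inhibitor present; the protocol text gives 20 µM as final concentration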
Target sequence (P43116 whole entry, looked up): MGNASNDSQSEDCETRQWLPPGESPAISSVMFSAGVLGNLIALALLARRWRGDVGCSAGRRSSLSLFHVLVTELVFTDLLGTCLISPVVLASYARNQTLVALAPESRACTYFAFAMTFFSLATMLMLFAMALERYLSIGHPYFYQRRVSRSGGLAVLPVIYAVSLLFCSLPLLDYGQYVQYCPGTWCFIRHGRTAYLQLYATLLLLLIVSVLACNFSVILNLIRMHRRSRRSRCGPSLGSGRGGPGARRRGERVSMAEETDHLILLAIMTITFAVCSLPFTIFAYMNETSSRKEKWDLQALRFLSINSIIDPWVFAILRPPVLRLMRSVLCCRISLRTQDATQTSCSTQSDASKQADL
EP2 mod = EP2 receptor (human) modulation; 0.83% of 260,000 active; induction, % at 25 µM; P43116; AID 940; EP2-expressing cells, cAMP HTRF FRET, PGE2 co-stimulation;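 active means compounds whose cAMP rise, as percent of the full-agonist control response, exceeds 60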;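 further: rat C6 glioma line stably carrying human EP2 under a CMV promoter; the protocol text gives 20 µM as final concentration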
EP2 cAMP induct = EP2 receptor cAMP induction, counter-screens negative; AID 1080; C6 glioma EP2 cells, cAMP HTRF induction; plus low (about EC15) PGE2 agonist; shares compounds with EP2 mod; 47% of 1,300 active; calls only at 20 µM (by protocol);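 active means cAMP induction above 50% in the main assay while under 30% in all four parallel counter assays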;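 further: rat C6 glioma cells stably expressing human EP2 receptor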
KCC2 secondary = confirmation of human KCC2 transport modulators; normalised thallium flux (F/F0 slope) at 10 µM; shares compounds with KCC2 mod; HEK293-KCC2, thallium flux, FluoZin2 fluorescence; stronger effect = higher value; 15% of 3,700 active; AID 1713;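 active means thallium flux slope above the same plate's solvent-only control mean plus 3 SD; inconclusive means the two replicate wells disagree; inactive means no significant difference from solvent-only control wells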
KCC2 bumet counter = thallium flux persisting under bumetanide in KCC2 cells, counter-screen secondary assay | normalized thallium flux at 10 µM | 49% of 3,700 active | shares compounds with KCC2 mod | AID 1714 | HEK293-KCC2 + bumetanide/ouabain, thallium flux FluoZin2; stronger effect = higher value;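 active means thallium entry rate above the same plate's blocked-transporter control wells by more than 3 SD; inconclusive means the two repeat wells disagree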;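 further: raw slope of fluorescence over initial fluorescence between 10 and 20 s after thallium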
KCC2 sec2 = confirmation of human KCC2 transport modulators | shares compounds with KCC2 mod | HEK293-KCC2, thallium flux FluoZin2 fluorescence; actives lie on both sides; F/F0 rise rate, 10–20 s post-thallium | normalized thallium flux at 10 µM | 23% of 3,700 active;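 active means thallium flux slope more than 3 SD above or below the plate's solvent-only control mean, mostly below; inconclusive means the two repeat wells disagreed; inactive means no significant shift from solvent-only controls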
HEK293 Tl flux = counter-screen for KCC2 modulators: effect in parental HEK293 cells | shares compounds with KCC2 mod | thallium flux FluoZin2, ouabain; baseline-ratio fluorescence slope, 10–20 s after thallium | thallium flux rate (normalised fluorescence) at 10 µM | 46% of 3,700 active;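 active means thallium flux rate significantly above the same plate's solvent-only control wells, beyond their mean plus 3 SD; inconclusive means the two replicate wells gave conflicting results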
KCC2 retest ouab = KCC2 (human) modulation, ouabain retest; shares compounds with KCC2 mod; HEK293-KCC2, thallium flux FluoZin2 fluorescence; bidirectional: low = inhibitor, high = activator; raw Tl+ flux slope (below DMSO = inhibition, above = activation) at 10 µM; 48% of 3,700 active; AID 1717;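 active means thallium flux slope beyond 3 SD from same-plate DMSO control mean in most replicates, usually higher, sometimes lower; inconclusive means repeat tests gave conflicting results; inactive means no significant difference from controls in most replicates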;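 further: slope of initial-normalized fluorescence between seconds 10 and 20 after thallium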
HEK293 Tl flux2 = acts in parental HEK cells, second KCC2 counter-screen. shares compounds with KCC2 mod. HEK293 parental, thallium flux FluoZin-2 fluorescence slope. thallium flux slope at 10 µM. 33% of 3,700 active;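 active means thallium flux slope above the same plate's solvent-control mean plus 3 SD in both duplicate wells; inconclusive means duplicate wells that disagreed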;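 further: run without ouabain in cells lacking the KCC2 cotransporter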
Numbers stand for hits; ! = not active in a repeat. A selection: hits, their analogues and other compounds. The true share with any hit is near 3.1%.

For CCOc1ccc(S(=O)(=O)NCCSCc2ccco2)cc1 the results were PGE2 EP2 inh inactive, EP2 mod inactive, KCC2 secondary inactive, KCC2 bumet counter inactive, KCC2 sec2 inactive, HEK293 Tl flux inactive, KCC2 retest ouab inactive and HEK293 Tl flux2 inactive.
`CC(/C=C1\SC(=S)N(C(C(=O)O)C(C)C)C1=O)=C\c1ccccc1` (configuration not stated) gave KCC2 mod -3.3, S1P3 antag inactive, PGE2 EP2 inh inactive, EP2 mod 61, EP2 cAMP induct active, KCC2 secondary inactive, KCC2 bumet counter inactive, KCC2 sec2 0.025, HEK293 Tl flux inactive, KCC2 retest ouab inconclusive and HEK293 Tl flux2 inactive.
`COc1ccc(NC(=O)C2CC(=O)N(c3ccccc3F)C2)cc1` (configuration not stated) gave PGE2 EP2 inh inactive and EP2 mod inactive.
`Cc1ccc(NC(=O)C(=O)NCc2cccnc2)cc1Cl` gave PGE2 EP2 inh inactive and EP2 mod inactive.
`COc1ccc(CCN(Cc2ccncc2)Cc2c[nH]c3ccccc23)cc1OC` gave PGE2 EP2 inh inactive and EP2 mod inactive.
Screening COc1cc(-c2nn3c(C4CCCCC4)nnc3s2)cc(OC)c1OC returned KCC2 mod inactive, PGE2 EP2 inh inactive and EP2 mod inactive.
CCc1c(-c2n[nH]c(=S)n2Cc2ccccc2)csc1C was read as KCC2 mod 14, S1P3 antag inactive, PGE2 EP2 inh inactive, EP2 mod inactive, EP2 cAMP induct inactive, KCC2 secondary inconclusive, KCC2 bumet counter 0.066, KCC2 sec2 inactive, HEK293 Tl flux 0.017, KCC2 retest ouab 0.035 and HEK293 Tl flux2 0.011.
Screening O=C(c1ccc(Cl)cc1[N+](=O)[O-])N(Cc1ccccc1)Cc1ccccc1 returned KCC2 mod inactive, S1P3 antag inactive, PGE2 EP2 inh inactive and EP2 mod inactive.
For CCc1oc2ccccc2c1C(=O)c1cc(Br)c(O)c(Br)c1 the results were KCC2 mod inactive, S1P3 antag inactive, PGE2 EP2 inh inactive, EP2 mod 68!, EP2 cAMP induct inactive, KCC2 secondary inactive, KCC2 bumet counter 0.019, KCC2 sec2 0.022, HEK293 Tl flux 0.011, KCC2 retest ouab inconclusive and HEK293 Tl flux2 inconclusive.
Screening N#Cc1sc(C(N)=O)c(-c2ccccc2)c1-c1ccccc1 returned KCC2 mod 5.1, S1P3 antag inactive, PGE2 EP2 inh inactive, EP2 mod inactive, KCC2 secondary inactive, KCC2 bumet counter inactive, KCC2 sec2 inactive, HEK293 Tl flux inactive, KCC2 retest ouab inactive and HEK293 Tl flux2 inactive.
`S=c1[nH]nc(-c2ccc3ccccc3n2)n1Cc1ccccc1` gave KCC2 mod 9.2, S1P3 antag inactive, PGE2 EP2 inh inactive, EP2 mod 74, EP2 cAMP induct inactive, KCC2 secondary 0.015, KCC2 bumet counter 0.027, KCC2 sec2 inactive, HEK293 Tl flux 0.029, KCC2 retest ouab 0.031 and HEK293 Tl flux2 0.016.
Screening Cc1cccc(C)c1OCc1nnc(SCC(=O)Nc2nccs2)n1-c1ccccc1 returned KCC2 mod inactive, S1P3 antag inactive, PGE2 EP2 inh inactive, EP2 mod inactive and EP2 cAMP induct inactive.
Screening O=C(CN1CCN(S(=O)(=O)c2ccccc2)CC1)Nc1ccc2c(c1)CCC2 returned KCC2 mod 6.2, S1P3 antag inactive, PGE2 EP2 inh inactive, EP2 mod inactive, KCC2 secondary inactive, KCC2 bumet counter inactive, KCC2 sec2 inconclusive, HEK293 Tl flux inactive, KCC2 retest ouab inactive and HEK293 Tl flux2 inactive.
Screening O=C(CSc1nnc(CCCO)n1-c1ccccc1)Nc1nccs1 returned KCC2 mod inactive, S1P3 antag inactive, PGE2 EP2 inh inactive and EP2 mod inactive.
Screening O=C(NC(=S)Nc1ccc(Cc2ccncc2)cc1)c1ccccc1F returned KCC2 mod inactive, S1P3 antag inactive, PGE2 EP2 inh inactive and EP2 mod inactive.
`CCC(=O)c1cc(F)c(N2CCN(C(=O)Cc3ccccc3)CC2)cc1C` gave KCC2 mod -2.88, S1P3 antag inactive, PGE2 EP2 inh inactive, EP2 mod inactive, KCC2 secondary inactive, KCC2 bumet counter inactive, KCC2 sec2 inactive, HEK293 Tl flux inactive, KCC2 retest ouab 0.0178 and HEK293 Tl flux2 inconclusive.
Screening COc1cccc(C(=O)Nc2cccc(C(=O)N3CCOCC3)c2)c1 returned KCC2 mod inactive, S1P3 antag inactive, PGE2 EP2 inh inactive and EP2 mod inactive.
Cc1ccc(CN(CCCn2ccnc2)Cc2cnn(-c3ccc(F)cc3)c2)o1 was read as PGE2 EP2 inh inactive and EP2 mod inactive.
Screening S=c1[nH]nc(-c2ccccc2)n1/N=C/c1ccc(-c2ccccc2Cl)o1 returned KCC2 mod 6.8, S1P3 antag inactive, PGE2 EP2 inh inactive, EP2 mod 78, EP2 cAMP induct active, KCC2 secondary inactive, KCC2 bumet counter 0.014, KCC2 sec2 inconclusive, HEK293 Tl flux 0.02, KCC2 retest ouab 0.027 and HEK293 Tl flux2 0.018.
`COc1ccc(CN2CCC(C(=O)N3CCN(c4ccccc4F)CC3)CC2)cc1OC` gave KCC2 mod inactive, S1P3 antag inactive, PGE2 EP2 inh inactive and EP2 mod inactive.
Cc1cc(NC(=O)CSc2ccc(-c3ccccc3)nn2)no1 was read as KCC2 mod -7.4, PGE2 EP2 inh inactive, EP2 mod inactive, KCC2 secondary inactive, KCC2 bumet counter inactive, KCC2 sec2 0.024, HEK293 Tl flux inconclusive, KCC2 retest ouab 0.013 and HEK293 Tl flux2 inactive.
Cc1nc2ccc(NC(=O)c3ccc(Cl)c(S(=O)(=O)N(C)c4ccccc4)c3)cc2s1 was read as KCC2 mod inactive, S1P3 antag inactive, PGE2 EP2 inh inactive and EP2 mod inactive.
`O=S(=O)(c1cccc2cccnc12)N1CCN(Cc2ccccc2)CC1` gave KCC2 mod -3.1, S1P3 antag inactive, PGE2 EP2 inh inactive, EP2 mod inactive, KCC2 secondary inactive, KCC2 bumet counter inactive, KCC2 sec2 0.025, HEK293 Tl flux inactive, KCC2 retest ouab 0.017 and HEK293 Tl flux2 inactive.
